Four molecules from PubChem BioAssay (EPA / NIEHS) can be followed below.

Common to all, as to conditions: mRNA level, 48 h; actives raise or lower the signal
Read-out in assay [1]: Cytochrome P450 7A1 (Homo sapiens) (UniProt P22680)
As to the kind of experiment: LTEA_HepaRG_CYP7A1: Life Technologies and Expression Analysis (LTEA) Assay for Cytochrome P450 7A1 (CYP7A1) using HepaRG (AID 2283496). The procedure, abridged: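 HepaRG, 48 h exposure, 8-pt half-log series from 100 uM, 0.5% DMSO vehicle, duplicates. Readout: TaqMan qRT-PCR mRNA vs three housekeeping genes; bidirectional curve fit against DMSO baseline.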

Read-out in assay [2]: Glutathione S-Transferase (GSTA2), GSTA2 (gene 2939)
As to the kind of experiment: LTEA_HepaRG_GSTA2: Life Technologies and Expression Analysis (LTEA) Assay for Glutathione S-Transferase (GSTA2) using HepaRG (AID 2283497). The procedure, abridged:
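GSTA2 transcript levels came from Fluidigm TaqMan qRT-PCR normalized to three housekeeping genes, fitted in both directions against DMSO. HepaRG cultures received chemicals for 48 h in serum-free induction medium (0.5% DMSO), 8 half-log concentrations up to 100 uM, duplicate.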

Read-out in assay [3]: growth arrest and DNA damage 45 (GADD45G), GADD45G (gene 10912)
As to the kind of experiment: LTEA_HepaRG_GADD45G: Life Technologies and Expression Analysis (LTEA) Assay for growth arrest and DNA damage 45 (GADD45G) using HepaRG (AID 2283499). The procedure, abridged: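 GADD45G transcript level by qRT-PCR (housekeeping-normalized: ACTB, GAPDH, POLR2A) after 48 h chemical treatment of a single HepaRG lot in serum-free induction medium; eight-point half-log series up to 100 uM in 0.5% DMSO, duplicates, up- or down-regulation scored.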

Read-out in assay [4]: Glutamate-cysteine ligase regulatory (GCLM), GCLM (gene 2730)
As to the kind of experiment: LTEA_HepaRG_GCLM: Life Technologies and Expression Analysis (LTEA) Assay for Glutamate-cysteine ligase regulatory (GCLM) using HepaRG (AID 2283500). The procedure, abridged:
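GCLM expression quantified by qRT-PCR, normalized to three housekeeping genes, after 48 h chemical treatment of HepaRG cells in duplicate at 8 concentrations (top 100 uM, half-log steps, 0.5% DMSO). Changes fitted both directions against vehicle.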

Read-out in assay [5]: Glutathione S-transferase M3 (GSTM3), GSTM3 (gene 2947)
As to the kind of experiment: LTEA_HepaRG_GSTM3: Life Technologies and Expression Analysis (LTEA) Assay for Glutathione S-transferase M3 (GSTM3) using HepaRG (AID 2283501). The procedure, abridged: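 GSTM3 transcript levels came from Fluidigm TaqMan qRT-PCR normalized to three housekeeping genes, fitted in both directions against DMSO. HepaRG cultures received chemicals for 48 h in serum-free induction medium (0.5% DMSO), 8 half-log concentrations up to 100 uM, duplicate.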

Read-out in assay [6]: Heat shock 70 kDa protein 1 (HSPA1A), gene 3303
As to the kind of experiment: LTEA_HepaRG_HSPA1A: Life Technologies and Expression Analysis (LTEA) Assay for Heat shock 70 kDa protein 1 (HSPA1A) using HepaRG (AID 2283502). The procedure, abridged: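 HSPA1A expression measured by qRT-PCR with ACTB/GAPDH/POLR2A normalization; curves fitted in both directions relative to DMSO vehicle. Exposure: 48 h in HepaRG cells, duplicate 8-point half-log series from 100 uM, 0.5% DMSO, serum-free induction medium.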

Read-out in assay [7]: Hypoxia-inducible factor 1-alpha (Homo sapiens) (UniProt Q16665)
As to the kind of experiment: LTEA_HepaRG_HIF1A: Life Technologies and Expression Analysis (LTEA) Assay for Hypoxia-inducible factor 1 (HIF1A) Trancription factor using HepaRG (AID 2283503). The procedure, abridged:
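HIF1A transcript level read by qRT-PCR (ACTB, GAPDH, POLR2A normalization) after 48 h chemical exposure of HepaRG cultures. Eight half-log concentrations, top 100 uM, 0.5% DMSO vehicle, duplicates; bidirectional curve fit against DMSO baseline.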

Read-out in assay [8]: 3-Hydroxy-3-Methylglutaryl-CoA Synthase 2 (HMGCS2), HMGCS2 (gene 3158)
As to the kind of experiment: LTEA_HepaRG_HMGCS2: Life Technologies and Expression Analysis (LTEA) Assay for 3-Hydroxy-3-Methylglutaryl-CoA Synthase 2 (HMGCS2) using HepaRG (AID 2283504). The procedure, abridged: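 Readout is HMGCS2 transcript by qRT-PCR, housekeeping-normalised (ACTB/GAPDH/POLR2A) and fitted bidirectionally against 0.5% DMSO. Differentiated HepaRG cells received chemicals 48 h, duplicate wells, eight half-log concentrations topping at 100 uM.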

Read-out in assay [9]: Insulin Like Growth Factor 1 (IGF1), IGF1 (gene 3479)
As to the kind of experiment: LTEA_HepaRG_IGF1: Life Technologies and Expression Analysis (LTEA) Assay for Insulin Like Growth Factor 1 (IGF1) using HepaRG (AID 2283506). The procedure, abridged:
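Expression measured by TaqMan qRT-PCR on a Fluidigm array, with three housekeeping genes for normalisation, after 48 h treatment of HepaRG cells. Top concentration 100 uM with half-log steps, 0.5% DMSO vehicle, bidirectional fit.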

Read-out in assay [10]: Intercellular Adhesion Molecule 1 (ICAM1), ICAM1 (gene 3383)
As to the kind of experiment: LTEA_HepaRG_ICAM1: Life Technologies and Expression Analysis (LTEA) Assay for Intercellular Adhesion Molecule 1 (ICAM1) using HepaRG (AID 2283507). The procedure, abridged: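 ICAM1 transcript levels measured by qRT-PCR, normalized to three housekeeping genes (ACTB, GAPDH, POLR2A), after 48 h chemical exposure of HepaRG cells. Duplicate eight-point half-log series from 100 uM in 0.5% DMSO; gain or loss fitted against vehicle.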

Read-out in assay [11]: Insulin-like growth factor-binding protein 1 (IGFBP1), IGFBP1 (gene 3484)
As to the kind of experiment: LTEA_HepaRG_IGFBP1: Life Technologies and Expression Analysis (LTEA) Assay for Insulin-like growth factor-binding protein 1 (IGFBP1) using HepaRG (AID 2283508). The procedure, abridged: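 Read-out is qRT-PCR transcript level normalized to three housekeeping genes, fitted in both directions against 0.5% DMSO. Differentiated HepaRG cells received eight half-log concentrations (top 100 uM) in duplicate for 48 h in serum-free induction medium.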

Read-out in assay [12]: Interleukin 6 Receptor (IL6R), IL6R (gene 3570)
As to the kind of experiment: LTEA_HepaRG_IL6R: Life Technologies and Expression Analysis (LTEA) Assay for Interleukin 6 Receptor (IL6R) using HepaRG (AID 2283510). The procedure, abridged: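 IL6R transcript level by qRT-PCR after 48 h chemical exposure (8-point, half-log, max 100 uM, 0.5% DMSO vehicle) of HepaRG cells in serum-free induction medium. Normalized to three housekeeping genes; curves fitted in both directions relative to DMSO.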

Read-out in assay [13]: Potassium channel subfamily K member 1 (KCNK1), KCNK1 (gene 3775)
As to the kind of experiment: LTEA_HepaRG_KCNK1: Life Technologies and Expression Analysis (LTEA) Assay for Potassium channel subfamily K member 1 (KCNK1) using HepaRG (AID 2283511). The procedure, abridged: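 KCNK1 transcript measured by TaqMan qRT-PCR against three housekeeping genes, after HepaRG cells were treated 48 h with eight half-log concentrations (top 100 uM, 0.5% DMSO). Curves fitted bidirectionally relative to vehicle.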

Read-out in assay [14]: Keratin 19 (KRT19), KRT19 (gene 3880)
As to the kind of experiment: LTEA_HepaRG_KRT19: Life Technologies and Expression Analysis (LTEA) Assay for Keratin 19 (KRT19) using HepaRG (AID 2283512). The procedure, abridged:
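KRT19 transcript measured by TaqMan qRT-PCR, referenced to three housekeeping genes, after HepaRG cells received test chemicals for 48 h. Eight half-log concentrations, top 100 uM, 0.5% DMSO vehicle; increases and decreases both fitted.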

Read-out in assay [15]: JUN Transcription Factor, JUN (gene 3725)
As to the kind of experiment: LTEA_HepaRG_JUN: Life Technologies and Expression Analysis (LTEA) Assay for JUN Transcription Factor using HepaRG (AID 2283513). The procedure, abridged:
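mRNA measured by TaqMan qRT-PCR after 48 h chemical exposure of HepaRG cultures; normalization to three housekeeping genes. Duplicate eight-point half-log curves from 100 uM in 0.5% DMSO; gain or loss fitted against DMSO baseline.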

Read-out in assay [16]: Lipase C (LIPC), LIPC (gene 3990)
As to the kind of experiment: LTEA_HepaRG_LIPC: Life Technologies and Expression Analysis (LTEA) Assay for Lipase C (LIPC) using HepaRG (AID 2283514). The procedure, abridged: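 LIPC expression was quantified by qRT-PCR against three housekeeping genes (ACTB, GAPDH, POLR2A). Differentiated human HepaRG cells received eight half-log doses (top 100 uM, 0.5% DMSO) in duplicate for 48 h; fitting bidirectional relative to DMSO.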

Read-out in assay [17]: Lipoprotein lipase (LPL), LPL (gene 4023)
As to the kind of experiment: LTEA_HepaRG_LPL: Life Technologies and Expression Analysis (LTEA) Assay for Lipoprotein lipase (LPL) using HepaRG (AID 2283515). The procedure, abridged:
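LPL transcript levels quantified by TaqMan qRT-PCR against three housekeeping genes after 48 h chemical treatment of HepaRG cells. Eight-point half-log series from 100 uM in 0.5% DMSO, tested in duplicate; bidirectional fitting versus vehicle.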

Read-out in the next assay: HGF (gene 3082)
As to the kind of experiment: LTEA_HepaRG_HGF: Life Technologies and Expression Analysis (LTEA) Assay for Hepatocyte Growth Facto (HGF) using HepaRG (AID 2283505). The procedure, abridged: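 HGF transcript was quantified by TaqMan qRT-PCR against three housekeeping genes after 48 h treatment of HepaRG cells. Exposure ran in duplicate over eight half-log steps topping at 100 uM in 0.5% DMSO vehicle.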

Calls of active or inactive are those of the source. How the source made its calls: active means hit-call score of the fitted dose curve at least 0.9, where 1 is the maximum; inactive means score below 0.9.

Hypoxia-inducible factor 1-alpha (Homo sapiens), sequence (Q16665 whole entry, looked up): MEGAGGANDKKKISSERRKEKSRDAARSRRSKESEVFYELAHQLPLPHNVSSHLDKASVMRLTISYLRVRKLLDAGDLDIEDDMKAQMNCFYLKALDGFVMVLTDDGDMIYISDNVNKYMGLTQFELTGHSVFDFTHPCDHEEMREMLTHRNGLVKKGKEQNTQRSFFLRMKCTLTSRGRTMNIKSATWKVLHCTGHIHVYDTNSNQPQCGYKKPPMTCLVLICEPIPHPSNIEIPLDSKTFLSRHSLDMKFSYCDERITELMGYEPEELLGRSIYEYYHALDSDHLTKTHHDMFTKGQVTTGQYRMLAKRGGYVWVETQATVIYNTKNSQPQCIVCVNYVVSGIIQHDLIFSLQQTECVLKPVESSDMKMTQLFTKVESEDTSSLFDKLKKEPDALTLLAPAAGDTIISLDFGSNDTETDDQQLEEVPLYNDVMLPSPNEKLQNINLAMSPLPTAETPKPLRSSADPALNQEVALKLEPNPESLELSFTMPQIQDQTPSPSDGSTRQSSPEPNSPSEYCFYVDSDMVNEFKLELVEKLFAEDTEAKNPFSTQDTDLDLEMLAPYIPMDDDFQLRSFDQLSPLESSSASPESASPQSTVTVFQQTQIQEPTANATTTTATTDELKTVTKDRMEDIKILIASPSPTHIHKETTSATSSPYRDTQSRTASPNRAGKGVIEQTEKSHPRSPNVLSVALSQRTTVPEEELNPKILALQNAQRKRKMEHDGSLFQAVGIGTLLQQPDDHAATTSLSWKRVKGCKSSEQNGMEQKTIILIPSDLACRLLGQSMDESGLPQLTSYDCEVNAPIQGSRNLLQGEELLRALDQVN

For `CCCC(CCC)C(=O)O`, the molecule was called inactive in assay [1], in assay [2], in assay [3], in assay [4], in [5] and in [6]. In addition, the outcome in assay [7], in assay [8], in [9], in assay [10], in [11] and in assay [12] was inactive. Also, the molecule was called inactive in assay [13], in assay [14], in [15], in assay [16] and in [17].
On to `Cc1ncc([C@@H](CCCCCCc2ccc3c(n2)NCCC3)CC(=O)O)cn1`, for which the call in assay [1], in assay [2], in assay [3], in [4], in [6] and in assay [7] was inactive. In addition, the call (in assay [8]; with HGF (gene 3082); in [9]; in [10]; in assay [11]; in assay [12]) was inactive. The outcome in assay [13], in [14], in assay [15] and in [16] was inactive. Moreover, the concentration at half-maximal activity (AC50) (commonly the concentration at which the activity in the assay is half-maximal) in assay [17] is 382 nM (active).
As for `NNC(=O)c1ccncc1`, the outcome in assay [1], in assay [2], in [3], in assay [4], in assay [5] and in assay [6] was inactive. Moreover, the molecule was called inactive (in assay [8]; in the assay with HGF (gene 3082); in assay [9]; in assay [10]; in [11]; in assay [12]). For the same molecule, the molecule was classed as inactive in [13], in assay [14], in assay [15] and in [16].
`OCC(CO)(CO)CO`: the outcome in assay [1], in assay [2], in assay [3], in assay [4], in assay [5] and in [6] was inactive. The molecule was classed as inactive (in assay [7]; in assay [8]; in the assay with HGF (gene 3082); in [9]; in [10]; in assay [11]). Moreover, the result in assay [12], in assay [13], in assay [14], in [15], in [16] and in [17] was inactive.
